In the library only some 1.6% were active in any assay of this set; here they are far more common.
KCNQ2 pot: KCNQ2 (rat) channel potentiation. CHO-K1 KCNQ2, FluxOR thallium flux fluorescence; active compounds read high. B-score at 10 µM. 0.54% of 310,000 active;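 active = fluorescence ratio B-score at least 3 SD of library B-scores, with initial fluorescence B-score within 3 of them, cut at about 5.3 in these data; same plate scores as AID 2156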;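 note: B-score of peak minus minimum over baseline fluorescence ratio after K+ and Tl+ stimulus; positive B-score means potentiation of KCNQ2 with more thallium influx and brighter signal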
Target sequence (O88943 whole entry, looked up): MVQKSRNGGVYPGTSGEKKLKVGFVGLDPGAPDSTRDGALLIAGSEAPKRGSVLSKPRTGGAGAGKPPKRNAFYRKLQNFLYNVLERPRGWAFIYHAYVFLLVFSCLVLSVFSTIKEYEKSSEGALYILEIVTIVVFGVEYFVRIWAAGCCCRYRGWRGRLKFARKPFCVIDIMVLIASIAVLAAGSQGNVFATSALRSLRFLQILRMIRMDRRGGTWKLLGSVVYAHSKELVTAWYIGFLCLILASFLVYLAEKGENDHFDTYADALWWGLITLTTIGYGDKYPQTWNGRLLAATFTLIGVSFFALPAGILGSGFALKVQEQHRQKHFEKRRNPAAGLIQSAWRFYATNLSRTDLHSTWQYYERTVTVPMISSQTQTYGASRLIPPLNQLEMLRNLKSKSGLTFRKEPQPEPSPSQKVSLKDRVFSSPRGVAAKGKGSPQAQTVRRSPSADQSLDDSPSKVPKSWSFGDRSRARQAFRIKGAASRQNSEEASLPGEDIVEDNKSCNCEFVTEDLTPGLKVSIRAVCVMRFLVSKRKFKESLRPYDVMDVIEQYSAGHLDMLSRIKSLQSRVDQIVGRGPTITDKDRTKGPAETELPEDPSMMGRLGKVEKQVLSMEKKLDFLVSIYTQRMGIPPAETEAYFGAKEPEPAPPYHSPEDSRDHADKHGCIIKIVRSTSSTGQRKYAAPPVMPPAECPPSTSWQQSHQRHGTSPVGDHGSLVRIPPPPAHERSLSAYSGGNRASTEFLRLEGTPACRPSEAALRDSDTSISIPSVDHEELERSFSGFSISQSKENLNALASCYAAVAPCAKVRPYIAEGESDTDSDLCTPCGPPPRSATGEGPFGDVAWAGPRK
KCNQ2 block: inhibitors of rat KCNQ2 potassium channel | O88943 | B-score at 10 µM | 1.1% of 310,000 active | CHO-K1 KCNQ2, FluxOR thallium flux, 20 min; active compounds read low | AID 2156;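 active = fluorescence ratio B-score at most minus 3 library SDs, with starting brightness B-score within 2 library SDs, cut at about -5.5 in these data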
Of the large screens only hits and unclear results are named; the others gave an inactive call.

COc1ccc(CC(=O)Nn2c(-c3ccccc3)nc3ccccc3c2=O)cc1	KCNQ2 pot 9.9
COc1ccc2nc3oc(C(=O)N4CCN(c5cccc(Cl)c5)CC4)cc3cc2c1	KCNQ2 block -5.8
O=C(O)C(Cc1c[nH]c2ccccc12)NS(=O)(=O)c1ccc(Br)cc1 (stereo not given)	none
O=C(Nc1ccc(O)c2c(=O)cc(-c3ccccc3Cl)oc12)c1ccc(F)cc1	none
OCCN1CCN(CC(O)COc2ccc(C34CC5CC(CC(C5)C3)C4)cc2)CC1 (stereo not given)	KCNQ2 block -7.1
Cc1ccc(Cl)cc1N1CCN(Cc2cc3c(cc2O)CCC3)CC1	KCNQ2 block -6
O=C(Nc1ccc(F)cc1)c1cnc(-c2ccccc2)nc1-c1ccccc1	none (no result: KCNQ2 pot)
O=C(Cc1ccc(Cl)cc1)NCc1ccccc1Cl	none (no result: KCNQ2 pot)
CN(C(=O)COC(=O)COc1ccc(Cl)cc1)C1CCCCC1	none (no result: KCNQ2 pot)
O=C(/C=C/c1ccc([N+](=O)[O-])cc1)c1cccs1	none (no result: KCNQ2 pot)
CCc1noc(C)c1C(=O)OCC(=O)N(C)c1c(N)n(Cc2ccccc2)c(=O)[nH]c1=O	none (no result: KCNQ2 pot)
CCOc1ccccc1NC(=O)COC(=O)CC(C)(C)CC1=NS(=O)(=O)c2ccccc2N1	none
C(=N\n1cnnc1)/c1ccccn1	none (no result: KCNQ2 pot)
N#Cc1ccc(OS(=O)(=O)c2ccc(-c3ccon3)s2)cc1	none (no result: KCNQ2 pot)
CCN(CC)c1nc(C#N)nc(N(CC)CC)n1	none (no result: KCNQ2 pot)
Cc1ccc(/C=N\NC(=O)/C(=C\Nc2nccc(C)n2)NC(=O)c2ccccc2)cc1	none (no result: KCNQ2 pot)
Cc1cccc(C)c1OCc1cc(C(=O)NCc2cn(C)nc2C)no1	none (no result: KCNQ2 pot)
O=c1ccc(-c2ccc(S(=O)(=O)N3CCCCC3)o2)n[nH]1	none (no result: KCNQ2 pot)
O/N=C/c1cc(Br)cc(Br)c1OCc1ccccc1	KCNQ2 block -5.6
Cc1cc(C)cc(OCC(=O)N/N=C/c2ccco2)c1	none (no result: KCNQ2 pot)
CCNC(=O)c1ccccc1SCc1ccccc1	KCNQ2 block -7.4
Cc1c(NC(=S)NC(=O)c2ccc(Br)o2)c(=O)n(-c2ccccc2)n1C	none (no result: KCNQ2 pot)
O=C(CSc1nc(O)cc(=O)[nH]1)N1CCCc2ccccc21	none
CCOC(=O)c1ccc(NC(=O)COc2ccccc2CNCCc2ccccc2)cc1	KCNQ2 block -6.8
Cc1csc2cc(-c3cccc([N+](=O)[O-])c3)c(-c3cccc([N+](=O)[O-])c3)c[n+]12	none
CCn1c(SCC(=O)c2ccc(Cl)cc2)nnc1-c1cccs1	none
CCn1nc(C(=O)OCC(=O)c2ccc(F)cc2)c2ccccc2c1=O	none
CCc1ccc(C(=O)NNC(=O)c2cc(S(=O)(=O)N(C)C)ccc2N2CCCC2)cc1	none (no result: KCNQ2 pot)
COc1ccccc1NS(=O)(=O)c1cccc(C(=O)NNC(=O)c2ccc(O)c(Cl)c2)c1	none (no result: KCNQ2 pot)
CCOc1ccc(N(Cc2ccc(OC)cc2)C(=O)c2ccco2)cc1	none (no result: KCNQ2 pot)
O=C(NC(=S)Nc1nc2c(s1)CCCC2)c1ccccc1	none
Cc1cccc(C(=O)O/N=C2/CC3CCC2(C)C3(C)C)c1 (stereo not given)	KCNQ2 block -5.7
Cc1cc(C)c(NC(=O)CNC(=O)COC(=O)/C=C/c2cccs2)c(C)c1	none
Cc1cc(C(=O)CSc2nc3ccc(Cl)cc3[nH]2)c(C)n1C	KCNQ2 block -6.34
O=C(Nc1cccc(Cl)c1)c1cccc(N2C(=O)C3CC=CCC3C2=O)c1 (stereo not given)	KCNQ2 block -6
COC(=O)C1=C(C)N(Cc2ccccc2)C(=O)/C1=C\c1ccco1	KCNQ2 block -5.73
Cc1ccccc1SC1CCN(Cc2nc(C3CC3)no2)CC1	none (no result: KCNQ2 pot)
OC1c2cc(Br)ccc2N=C2CCCN21 (stereo not given)	KCNQ2 block -7.7
O=C(NCCO)C1COc2ccccc2O1 (stereo not given)	none
CC(=O)Nc1cccc(/C(C)=N/NC(=O)c2ccc3c(c2)OCO3)c1	none
CCN(CC)CCNC(=O)c1cc(-c2ccco2)nc2ccccc12	none
COC(=O)c1cc(S(=O)(=O)NCC2CCN(CCc3ccc(OC)cc3)CC2)c[nH]1	none
Cc1cc(=O)[nH]c(SCC(=O)N2CCCc3ccccc32)n1	KCNQ2 block -6.2
Cc1cc(/C=N\NC(=O)CC(=O)NC2CCCCC2)c(C)n1-c1cccc(Cl)c1Cl	none
C[C@H](NC(=O)C1CCN(S(=O)(=O)c2ccccc2)CC1)C(=O)NCc1ccccn1	none (no result: KCNQ2 pot)
CCOc1ccccc1C(=O)NC(C(=O)OCC(=O)Nc1nnc(-c2ccccc2)o1)C(C)C (stereo not given)	none (no result: KCNQ2 pot)
COc1ccc(CCC(C)NCc2ccc(Cl)c(Cl)c2)cc1 (stereo not given)	none (no result: KCNQ2 pot)
CCOc1ccccc1C(=O)N[C@H](C(=O)OCc1cc(=O)oc2cc(C)ccc12)C(C)C	none (no result: KCNQ2 pot)
O=C(/C=C/c1ccc(-c2ccccc2[N+](=O)[O-])o1)c1ccc(Br)cc1	KCNQ2 block -7.2
COc1cccc(NC(=O)n2nc(N)cc2-c2ccc(Cl)cc2)c1	KCNQ2 block -5.71

Screens (PubChem)
